Measured values published in PubChem BioAssay (NCI).
This is part of a sample that, as a whole, favours compounds with a hit. Of some 79,000 tested, about 15% had one in any assay. Activity calls are given as the source filed them. Cut-off read from the data, not from the text of the source: active = growth inhibition above about 70%; inactive = the rest.

Key:
[1] = NCI Yeast Anticancer Drug Screen. Data for the rad50 strain (AID 155);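 note: 0% = growth of vehicle-only cultures of the same strain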; settings: S. cerevisiae rad50 strain growth inhibition; at 50.0 µM; hits give high values
Procedure, shortened: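 Relative growth inhibition (compound vs vehicle) was measured in yeast with a defined repair-gene alteration.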

[2] = NCI Yeast Anticancer Drug Screen. Data for the mec2-1 strain (AID 157); settings: S. cerevisiae mec2-1 strain, at 50.0 µM, hits give high values
Procedure, shortened: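 Mutant yeast (mec2-1) grown with compound; growth inhibition relative to vehicle control reported.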

[3] = NCI Yeast Anticancer Drug Screen. Data for the sgs1 mgt1 strain (AID 161);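 note: 0% = growth of cultures given vehicle only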; settings: S. cerevisiae sgs1 mgt1 strain, at 50.0 µM, hits give high values
Procedure, shortened: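 Yeast cells carrying a defined DNA-repair defect were exposed to test compounds. Growth inhibition was measured relative to vehicle-treated controls.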

[4] = NCI Yeast Anticancer Drug Screen. Data for the cln2 rad14 strain (AID 165);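 note: 0% = growth equal to vehicle treated cultures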; settings: S. cerevisiae cln2 rad14 strain, at 50.0 µM, hits give high values
Procedure, shortened: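 Readout is yeast growth inhibition versus vehicle-treated controls, using a strain with cln2 and rad14 alterations exposed to compound.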

[5] = NCI Yeast Anticancer Drug Screen. Data for the bub3 strain (AID 167); settings: S. cerevisiae bub3 mutant strain, at 50.0 µM, hits give high values
Procedure, shortened: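 Screening used yeast with an engineered genetic alteration affecting cell cycle control. Compound-exposed cultures were compared with vehicle cultures, and reduced growth was taken as inhibition.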

[6] = NCI Yeast Anticancer Drug Screen. Data for the mlh1 rad18 strain (AID 175); settings: S. cerevisiae mlh1 rad18 strain growth inhibition; at 50.0 µM; hits give high values
Procedure, shortened: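 Genetically defined yeast (DNA repair-deficient) exposed to compounds; growth inhibition determined relative to vehicle.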

Measured: growth inhibition

CN(C)c1nc(=O)c2c(ccc3ccccc32)o1
inactive: [1] 26.2% | [2] 24.3% | [3] 7.6% | [4] 14.7% | [5] 0.55% | [6] -3.7%

CCCCCCCC(=O)OCC1OC(n2cc(F)c(=O)[nH]c2=O)C(NC(=O)OCc2ccccc2)C(OC(=O)CCCCCCC)C1O (configuration not stated)
inactive: [1] 20.2% | [2] 4.05% | [3] 13.4% | [4] 14.3% | [5] 0.35% | [6] 38.3%

CCCC(=O)OCC(C)(C)CC(C)C
inactive: [1] -9.55% | [2] -57.9% | [3] -10.5% | [4] -5.55% | [5] -14.5% | [6] -24.4%

CCOC(=O)C(C)NCc1ccccc1 (configuration not stated)
inactive: [1] 2.15% | [2] 0.1% | [3] -1.4% | [4] -39.6% | [5] 0.95% | [6] -3.25%

c1cc2c3c(c1)ccc1cccc(c13)C2
inactive: [1] 39.6% | [2] -26.2% | [3] 12.8% | [4] 11.9% | [5] 24.6% | [6] 27.1%

O=C1CCCCC1N1CCCCC1 (configuration not stated)
inactive: [1] -4.95% | [2] -14.7% | [3] 10.8% | [4] 2.65% | [5] -1.3% | [6] 0%

COc1ccccc1C(=O)N/N=C/c1ccncc1
inactive: [1] -2.85% | [2] 24.5% | [3] 5.7% | [4] -5.7% | [5] 20.2% | [6] 9.8%

CC(=O)Nc1ccc(N)cc1-c1ccc(N)cc1
inactive: [1] -2.75% | [2] -16.9% | [3] 1.5% | [4] 29.1% | [5] 5.25% | [6] -18%

c1ccc(-c2sc(-c3ccccc3)c3c2C2CCC3C2)cc1
inactive: [1] -12.4% | [2] 6.05% | [3] 14% | [4] 29% | [5] 40.6% | [6] -0.05%

Cc1ccc(NC(=O)OCCOc2ccccc2)cc1NC(=O)OCCOc1ccccc1
inactive: [1] 10.3% | [2] 17.1% | [3] 28% | [4] 6.3% | [5] 3.1% | [6] 33.9%

C1=COC(C2NCCCN2)CC1 (configuration not stated)
inactive: [1] -5.9% | [2] 8.25% | [3] -2.6% | [4] -68.8% | [5] -26.5% | [6] -3.7%

CN(C)CCCCC(C#N)(c1ccccc1)c1ccccc1
inactive: [1] 16.3% | [2] 18.8% | [3] 16.6% | [4] 12.7% | [5] 26.5% | [6] 38.5%

O=C(O)c1cccc2c1CCCC2
inactive: [1] -2.7% | [2] 7.35% | [3] -21.6% | [4] 0.05% | [5] -11.6% | [6] 8.05%

CC(O)CN(Cc1ccccc1)CC(C)O (configuration not stated)
inactive: [1] 8.1% | [2] 28.9% | [3] -6.7% | [4] -22.9% | [5] -3.5% | [6] -14.9%

CC(C)(C#N)CCCCC(N)=O
inactive: [1] -1.4% | [2] -13.4% | [3] -12.2% | [4] -6.1% | [5] -19.1% | [6] -10.7%

NC(=O)NC12CC3CC(CC(F)(C3)C1)C2
inactive: [1] -19.6% | [2] -29.1% | [3] -29.7% | [4] -0.95% | [5] -47.5% | [6] -9.85%

CCCCCCCCCCCl
inactive: [1] 13.2% | [2] 5.85% | [3] 28.5% | [4] 21.8% | [5] 17.6% | [6] 25%

O=C1c2ccccc2C(=O)N1Cl
inactive: [1] 8.7% | [2] -4.75% | [3] -37.1% | [4] -0.05% | [5] 2.2% | [6] -5.75%

Cc1c2c(cc3c1[nH]c1ccccc13)C(c1ccc(F)cc1)=NCC2
inactive: [1] -1.8% | [2] 5.55% | [3] 1.85% | [4] -51% | [5] -0.6% | [6] -2.45%

CCCCC(O)C(C)(C)C (configuration not stated)
inactive: [1] 1.5% | [2] -8.65% | [3] 3.55% | [4] 6.55% | [5] 9.65% | [6] 7.2%

C=C1CC2(CCC3C4CC=C5CC(O)CCC5(C)C4CCC32C)OC1=O (configuration not stated)
inactive: [1] 2.9% | [2] 11.7% | [3] 6.45% | [4] 46.3% | [5] 8.15% | [6] 15.2%

CCCCCCCCC(=O)N1SC(NC(=O)OC)=Nc2ccccc21
active: [1] 98.2% | [2] 98.2% | [3] 98% | [4] 90.2% | [5] 97% | [6] 98.1%

Cn1c(=O)c(CC(O)C(Cl)(Cl)Cl)nc2ccccc21 (configuration not stated)
inactive: [1] 20.6% | [2] 23.6% | [3] 3.4% | [4] 3.75% | [5] 18.9% | [6] 31.7%

CNC(=O)OCc1c(COC(=O)NC)c(-c2ccc(S(=O)(=O)c3ccccc3)cc2)n(C)c1C
inactive: [1] -5.85% | [2] -3.85% | [3] -1.95% | [4] -2.7% | [5] -16.4% | [6] -42.6%

COc1ccc2c(c1)CC/C(=C\C1(Sc3ccccc3)CC1)C2O (configuration not stated)
inactive: [1] -12.1% | [2] -3.35% | [3] -10.2% | [4] -16.6% | [5] -10.7% | [6] -15.8%

O=S(=O)(Nc1nccs1)c1ccc(Cl)cc1
active: [3] 74.2%
inactive: [1] 25.1% | [2] 46% | [4] 20.4% | [5] 33% | [6] 68.2%

N#CCCCCN1CCCCC1
inactive: [1] -4.85% | [2] -20.9% | [3] -9.95% | [4] 9.8% | [5] -14.6% | [6] 13.6%

Cc1cc[n+](CC(=O)CCc2ccc(C(=O)C[n+]3ccc(C)cc3)cc2)cc1
inactive: [1] 41.1% | [2] -1.85% | [3] 34.3% | [4] -6.4% | [5] -3.95% | [6] 11.1%

C1Cc2nnnn2C1
inactive: [1] -7.4% | [2] -20.1% | [3] 0.9% | [4] -2.85% | [5] -7.95% | [6] 12.6%

COc1ccc(C(CCl)(CCl)c2ccc(OC)c(C)c2)cc1C
inactive: [1] -23.3% | [2] -74.1% | [3] -30.2% | [4] -4.05% | [5] 5.3% | [6] -20.4%

Nc1ccc(CCCCc2nc(N)nc(N)c2-c2ccc(Cl)c(Cl)c2)cc1
active: [2] 77% | [3] 88.8%
inactive: [1] 36.5% | [4] 9.1% | [5] 14.9% | [6] 60.5%

NC(=O)C(NN=C1c2ccccc2-c2ccccc21)(c1ccccc1)c1ccccc1
inactive: [1] 41% | [2] -0.2% | [3] 28% | [4] 42.8% | [5] 0.05% | [6] 18.7%

N#Cc1nnc2cc(-c3ccccc3)nn2c1-c1cccs1
inactive: [1] 0.6% | [2] -8.6% | [3] 15.8% | [4] 21.1% | [5] 4.1% | [6] 6.35%

CC1CN=C(N(C(=O)Nc2ccc(Cl)cc2)c2cccc(Cl)c2)S1 (configuration not stated)
inactive: [1] -30.9% | [2] -13.7% | [3] -50.1% | [4] -8.75% | [5] -14.8% | [6] -52%

O=C1Cc2ccccc2CCc2ccccc21
inactive: [1] 13.2% | [2] -13.3% | [3] 6.5% | [4] 22.8% | [5] -13.8% | [6] 24%

Cc1ccc2nc(CN(CCO)CCO)cc(=O)n2c1
inactive: [1] 34.4% | [2] 4.95% | [3] 40.5% | [4] 4% | [5] 26.6% | [6] 28.4%

CCOC(=O)NC1OC(C(N)=O)C(O)C(O)C1O (configuration not stated)
inactive: [1] 2.25% | [2] -5.7% | [3] 3.4% | [4] -33.3% | [5] 4.5% | [6] 1.4%

O=C1C2=C(c3ccccc31)C(c1ccc(Cl)cc1)NC(=S)N2 (configuration not stated)
inactive: [1] 52.6% | [2] 26.5% | [3] 57.8% | [4] 35.2% | [5] 44.4% | [6] 60.1%

COc1cc(NCCCN(CC(C)C)CC(C)C)c2ncccc2c1Cl
inactive: [1] 27.5% | [2] 26.1% | [3] 55% | [4] 19.8% | [5] 27.3% | [6] 38.4%

c1ccc2c(c1)OCCOCCOc1ccccc1OCCO2
inactive: [1] -3.6% | [2] 0.4% | [3] 0.95% | [4] 17.8% | [5] -6.5% | [6] -3.65%

O=c1cc(-c2ccccc2)oc2c(N=Nc3ccccc3)ccc(O)c12
inactive: [1] 33.8% | [2] -14.8% | [3] 22.9% | [4] 25.4% | [5] 22.4% | [6] -11.5%

O=S1Cc2nc3ccccc3n2C1c1c(F)cccc1F (configuration not stated)
inactive: [1] 1.25% | [2] -6.1% | [3] -4% | [4] 21.6% | [5] 3.6% | [6] -18.8%
